Only some compounds are listed: those with a hit (about 2.4% of all), similar ones and a draw of the others.
TNF death inh: inhibitors of TNF-alpha triggered necroptosis, primary screen, cell-based, Jurkat FADD-/-, single concentration. Jurkat FADD-/- TNF necroptosis rescue, ATP luminescence, 24 h; 0 = TNF only, 100 = no-TNF cells. activation (protection from cell death), % at 10 µM. 220,000 tested, 0.068% active. AID 463075, 2010;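 active = activation, meaning protection from cell death, of at least 50% relative to plate controls; inactive = activation below 50%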;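 also: necroptosis triggered by 40 ng/mL TNF-alpha added together with compound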
zVAD death inh: inhibitors of zVAD-triggered necroptosis, primary screen, L929 cells; L929 zVAD necroptosis rescue, ATP luminescence, 24 h; with zVAD 60 µM; viability rescue, % at 10 µM; 220,000 tested, 0.38% active;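 active = activation, scaled between plate controls, above about 75%, limit read from the data; inactive = activation under that limit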;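 also: 0% = zVAD with DMSO and 100% = DMSO alone without zVAD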
MCL1 BIM primary: inhibitors of MCL1 binding to BIM-BH3, primary screen, biochemical, fluorescence polarization; inhibition, % at 10.9 µM; GST-MCL1 / FITC-Bim-BH3 fluorescence polarization; AID 2057, 2009; 320,000 tested, 0.68% active;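 active = inhibition above the mean inhibition of all tested compounds plus 3 SD, set per campaign, cut at about 40% in these data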;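 also: 0% = DMSO wells and 100% = unlabeled Bim-BH3 peptide control; higher means more loss of mP so more displacement of Bim peptide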
Target sequence (Q07820 whole entry, looked up): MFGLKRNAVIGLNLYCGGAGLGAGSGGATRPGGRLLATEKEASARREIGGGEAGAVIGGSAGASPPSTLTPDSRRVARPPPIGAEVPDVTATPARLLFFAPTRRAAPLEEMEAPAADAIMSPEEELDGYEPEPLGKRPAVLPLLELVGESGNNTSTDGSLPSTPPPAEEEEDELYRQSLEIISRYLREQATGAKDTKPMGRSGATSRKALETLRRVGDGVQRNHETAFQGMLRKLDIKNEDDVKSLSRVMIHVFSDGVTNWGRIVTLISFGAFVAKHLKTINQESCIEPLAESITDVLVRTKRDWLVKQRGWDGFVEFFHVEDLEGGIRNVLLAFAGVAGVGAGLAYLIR
Mcl1-Noxa inh: Mcl-1/Noxa binding inhibitors, primary screen, biochemical, TR-FRET, 1536-well. TR-FRET Mcl-1/Noxa peptide binding, 2 h. AID 1022, 2008. inhibition, % at 21.7 µM. Induced myeloid leukemia cell differentiation protein Mcl-1 (Homo sapiens), Q07820. 220,000 tested, 1.5% active;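 active = compounds that cut the protein-peptide binding signal by more than 50% relative to plate controls in a single-dose test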;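 also: His-tagged Mcl-1 with rhodamine Noxa BH3 peptide and terbium anti-His antibody; 0% = Mcl-1 plus Noxa peptide wells and 100% = peptide-only wells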
Mcl1-Bid inh: Mcl-1/Bid binding inhibitors, primary screen, biochemical, TR-FRET, 1536-well; Induced myeloid leukemia cell differentiation protein Mcl-1 (Homo sapiens), Q07820; TR-FRET Mcl-1/Bid-Dy647 peptide binding; inhibition, % at 21.7 µM; 220,000 tested, 0.97% active; AID 1021, 2008;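 active = compounds that cut the binding signal by more than half at the single screening dose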;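 also: His-tagged Mcl-1 with europium anti-His antibody binding Bid BH3 peptide; 0% = Mcl-1 plus peptide wells and 100% = peptide-only wells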
Mcl-1 Bim block: inhibitors of Bim peptide binding to Mcl-1, primary screen, biochemical, bead-based flow cytometry, multiplex | Bim peptide-Mcl-1 binding | inhibition, % at 10 µM | 190,000 tested, 0.1% active | AID 1009, 2008; in the data active = inhibition above about 40%;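 also: 0% = no compound tracer wells and 100% = peptide blocker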
* marks the source's active call; other numbers are inactive results; nt = no result given.

SMILES	TNF death inh	zVAD death inh	MCL1 BIM primary	Mcl1-Noxa inh	Mcl1-Bid inh	Mcl-1 Bim block
COc1ccc(C(CC(=O)N2CCCCC2)c2c(OC)cc(OC)c3c(-c4ccccc4)cc(=O)oc23)cc1 (stereo not drawn)	-0.7	0.2	31.8	63.4*	-102.4	nt
O=C(c1ccc(C(F)(F)F)cc1)C1CCCN(C(=O)CCc2ccncc2)C1 (stereo not drawn)	nt	nt	-2.6	nt	nt	nt
CC(=O)c1ccc(S(=O)(=O)NCCC(=O)OCC(=O)NCCc2ccccc2)cc1	nt	nt	-3.9	nt	nt	nt
COc1ccc(C2(C(=O)Nc3ccc(C(=O)O)cc3)CCOCC2)cc1	-1.9	0.6	-1.7	-4.8	59.1*	0.0
CC1O[C@@H]2O[C@](O[C@H](C)CC[C@@H](C)O)(c3ccccc3)O[C@@H]2C[C@H]1O (stereo partly drawn)	nt	nt	9.2	nt	nt	nt
N#Cc1nc(COc2ccc(F)cc2)oc1N1CCN(Cc2ccccc2)CC1	2.3	0.1	7.5	2.8	76.8*	1.0
Cc1ccc(CNC(=O)/C=C/c2ccc(Br)o2)cc1	1.2	0.7	-2.9	37.5	-2.1	-10.0
N#Cc1c(NC(=O)c2cccc(S(=O)(=O)Nc3ccc(C(=O)O)cc3)c2)sc2c1CCCC2	-1.1	0.3	19.3	76.8*	1.4	nt
CCN1CC=C2C(C#N)=C(N)C(C#N)(C#N)C(CCc3ccccc3)C2C1 (stereo not drawn)	-0.9	-0.2	182.8*	-12.8	-29.2	0.0
O=C1C2CC=C(Cl)CC2C(=O)N1CN(Cc1ccco1)CN1C(=O)C2CC=C(Cl)CC2C1=O (stereo not drawn)	-0.4	0.9	51.4*	39.3	-77.3	-3.0
Cc1ccc(NC(=O)C(=O)NCc2ccc(/C=C(/C#N)C(=O)NCc3cccnc3)o2)cc1C	-7.3	1.3	8.5	17.5	95.2*	-1.0
O=C(O)CCCN1C(=O)/C(=C/c2ccc(-c3nc4ccccc4s3)o2)SC1=S	-5.9	-0.3	16.4	102.1*	53.3*	11.0
O=C(NC1CCC(O)CC1)c1ccc(-c2ccc([N+](=O)[O-])cc2)o1 (stereo not drawn)	0.6	-0.8	0.3	70.9*	25.0	nt
O=C(CNC(=O)C(c1ccccc1)c1ccccc1)N/N=C/c1cccnc1	2.4	0.4	-3.9	95.5*	-3.0	nt
C=CCC1(Cl)C(=O)C(Cl)=C(N2CCOCC2)C1(OC)OC (stereo not drawn)	3.9	0.3	7.5	-19.9	-5.3	nt
CCOC(=O)N1CCN(C(=O)CCNS(=O)(=O)c2cc(Br)cnc2N)CC1	18.1	86.3*	-5.2	15.0	-8.5	9.0
COc1ccc(N2CCN(c3ncnc4c3[nH]c3ccccc34)CC2)cc1	-4.2	0.7	-0.1	33.7	-25.0	0.0
CCC(CC)C(=O)Nc1cccc(C(=O)Nc2nccs2)c1	3.3	66.9	4.6	-4.3	-3.7	-1.0
COc1ccc(C(=O)Nc2ccc(S(=O)(=O)Nc3nccc(C)n3)cc2)cc1[N+](=O)[O-]	nt	nt	-6.8	nt	nt	nt
CCOc1ccccc1C(=O)Nc1ccc2c(c1)C(=O)NC2=O	nt	nt	2.6	nt	nt	nt
CS(=O)(=O)C1=NSC2=NC(=O)/C(=C\c3cccn3-c3ccc(Cl)cc3)C(=N)N21	1.7	0.4	17.2	91.6*	-13.7	14.0
COc1ccc(CCNC(=O)c2cc(-c3ccccn3)nc3c(Cl)cccc23)cc1OC	-0.9	0.0	16.7	8.1	-25.0	88.0*
BrC(=C\c1ccccc1)/C=N/N1CCN(c2ccccc2)CC1	-1.2	-0.6	-1.2	24.0	-42.6	43.0*
CCOC(=O)c1c(NC(=O)c2ccncc2)sc(C)c1C	0.2	0.6	11.9	10.8	-3.0	0.0
CCN(CC(=O)Nc1ccccc1OC)C(=O)CCOc1ccc(C(C)(C)C)cc1	nt	nt	5.6	nt	nt	nt
SMILES	TNF death inh	zVAD death inh	MCL1 BIM primary	Mcl1-Noxa inh	Mcl1-Bid inh	Mcl-1 Bim block
CCOc1ccc2[nH]c3c(NCCc4ccc(OC)c(OC)c4)ncnc3c2c1	-5.7	1.9	4.3	56.7*	-49.3	nt
CC(C)(C)C1=CC(=O)C(=O)C(C(C)(C)C)=C1	-18.7	1.9	26.5	63.3*	39.0	-7.0
CN1C(=O)C(=O)/C(=C(/O)c2ccc(Br)cc2)C1c1ccccc1F (stereo not drawn)	nt	nt	5.4	nt	nt	nt
CC(C)(C)C1CCC(C(=O)OCC(=O)Nc2ccc3[nH]c(=O)[nH]c3c2)CC1 (stereo not drawn)	1.4	37.5	-10.4	58.7*	8.4	-1.0
CC(=O)c1cc(C(=O)N2CCc3c([nH]c4ccccc34)C2C2CCCCC2)[nH]n1 (stereo not drawn)	1.9	1.9	-7.6	1.2	-54.2	-1.0
CN(/N=C/c1cc(Br)cc(Br)c1O)c1cccc(C(F)(F)F)n1	nt	nt	-0.9	nt	nt	nt
CN(C(=O)c1ccc(-c2nn(C)c(=O)c3ccccc23)cc1)C1CCCCC1	nt	nt	-0.7	nt	nt	nt
Cc1[nH]n(-c2ncc(-c3ccccc3)s2)c(=O)c1C(c1ccc(Br)cc1)C(C#N)C#N (stereo not drawn)	2.3	0.4	4.4	77.9*	28.4	-6.0
COc1ccc(N=Nc2ccc(O)c3ncccc23)cc1	-21.4	25.1	11.1	-1.6	72.9*	nt
CC(C)NC(=O)c1ccc(COCC(F)(F)F)cc1	1.8	1.1	0.6	17.4	87.4*	-3.0
O=C(NCc1ccc(/C=c2\sc3n(c2=O)CCN=3)o1)C(=O)Nc1ccccc1	-0.9	2.2	26.1	56.0*	-51.4	1.0
N/C(=N\OC(=O)CCC1CCCC1)c1ccncc1	0.8	0.2	0.6	16.2	9.7	95.0*
Cc1c(Cl)c([N+](=O)[O-])nn1CC(=O)N1CCN(C23CC4CC(CC(C4)C2)C3)CC1	nt	nt	9.3	nt	nt	nt
Cc1ccc2nc(-c3ccc(NC(=O)CCS(=O)(=O)c4ccccc4)cc3)sc2c1	-8.1	5.0	-3.0	23.7	-20.5	-3.0
Cc1ccccc1CN1CCC(n2nccc2NC(=O)CCOc2ccccc2)CC1	nt	nt	3.4	nt	nt	nt
CCN(CC)c1ccc(NC(=O)/C=C\c2ccccc2Cl)cc1	0.1	1.4	8.9	90.9*	29.3	0.0
CCc1ccc(NC(=O)Cn2nc(C(F)(F)F)c3c2CCC3)cc1	0.7	0.1	1.9	10.7	54.1*	-3.0
CC1=C(C(=O)OCC2CCCCC2)C(c2ccc(O)cc2)NC(=O)N1 (stereo not drawn)	nt	nt	-1.8	nt	nt	nt
Cc1ccccc1OCC(=O)NCC(c1cccs1)N1CCOCC1 (stereo not drawn)	nt	nt	4.8	nt	nt	nt
O=C(NC1CC(=O)N(c2ccc(F)cc2)C1)C(=O)c1c[nH]c2ccccc12 (stereo not drawn)	nt	nt	-1.1	nt	nt	nt
Cc1ccc(C(=O)N/C(=C\c2ccco2)C(=O)N2CCCCC2)cc1	nt	nt	5.8	nt	nt	nt
CC(C)CNC(=O)C(=O)Nc1cc2c3c(c1)C(C)C(=O)N3CCC2 (stereo not drawn)	nt	nt	3.9	nt	nt	nt
CCC(=O)N(Cc1ccco1)c1nc(-c2ccc(OC)cc2)cs1	0.0	-0.1	-0.4	15.5	4.0	1.0
Cc1ccc(S(=O)(=O)Nc2nc3ccccc3nc2Nc2cccc(S(=O)(=O)N3CCCC3)c2)cc1	-3.2	1.7	34.8	28.1	8.9	0.0
